# According to PubChem BioAssay (NCATS):
# Inconclusive results are not listed. A call without a number means that no potency is given here. Calls of active or inactive are those of the source. Unless noted, calls come from the whole dose curve; as a rule, active = well fitted curve in the direction sought with a large enough effect; inconclusive = small, poorly fitted or top-dose-only effect, or another doubt; inactive = no such curve, though single readings can be large; an effect the other way counts as inactive or inconclusive.
# Experiments:
# [1] = qHTS to identify inhibitors of the type 1 interferon - major histocompatibility complex class I in skeletal muscle: primary screen against the NCATS Mechanism Interrogation Plate v5.0 (MIPE) Libary (AID 1347411); note: nearly all actives have a fitted effect of over 65% in size; note: potency is the fitted concentration of half-maximal effect
# In short: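 Luminescence from HiBiT-tagged endogenous HLA-B*08:01 served as the MHC class I read-out. CRISPR-engineered C25cl48 human myoblasts received 4.0 ng/ml IFN-beta plus compound for 24 hrs, with an 11-point, 1:3 series topping at 46 uM final.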
# [2] = target: Calcium and integrin-binding protein 1 (Homo sapiens) (UniProt Q99828); assay: Primary qHTS for Identification of Calcium Integrin Binding Protein 1 (CIB1) Competitor (AID 1508620);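 note: GST tagged CIB1 binding a fluorescein labelled alphaIIb integrin peptide tracer; top concentration of the series differs between compounds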
# Sequence of Calcium and integrin-binding protein 1 (Homo sapiens) (Q99828 whole entry, looked up): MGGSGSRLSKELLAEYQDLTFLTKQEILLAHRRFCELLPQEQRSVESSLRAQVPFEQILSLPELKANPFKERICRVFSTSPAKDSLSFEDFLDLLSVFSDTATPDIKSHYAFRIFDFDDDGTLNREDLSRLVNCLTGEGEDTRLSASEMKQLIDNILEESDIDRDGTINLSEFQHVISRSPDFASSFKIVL
# In short: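 CIB1-GST (1 uM final) and compound incubated 15 min at room temperature before adding FITC-alphaIIb peptide tracer (100 nM final). Competition for binding read by fluorescence polarization (ex 480, em 540) after another 15 min at room temperature.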
# [3] = Primary qHTS for small molecule stabilizers of the endoplasmic reticulum resident proteome: Secreted ER Calcium Modulated Protein (SERCaMP) assay (AID 1508630)
# In short: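 GLuc-SERCaMP-expressing SH-SY5Y cells, pretreated 16 h with compound, are challenged with thapsigargin to empty ER calcium stores; after 4 h, coelenterazine is added directly to the medium and luminescence is imaged.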
# [4] = target: Cytochrome P450 2C9 (Homo sapiens) (UniProt P11712); assay: Cytochrome P450 family 2 subfamily C member 9 (CYP2C9) small molecule antagonists: luciferase biochemical (cell-free) qHTS assay (AID 1645842; active = well fitted curve in the direction sought with a large enough effect in the repeat runs; an effect the other way counts as inactive or inconclusive; note: nearly all actives have a fitted effect of over 55% in size; note: potency is the fitted concentration of half-maximal effect)
# Sequence of Cytochrome P450 2C9 (Homo sapiens) (P11712 whole entry, looked up): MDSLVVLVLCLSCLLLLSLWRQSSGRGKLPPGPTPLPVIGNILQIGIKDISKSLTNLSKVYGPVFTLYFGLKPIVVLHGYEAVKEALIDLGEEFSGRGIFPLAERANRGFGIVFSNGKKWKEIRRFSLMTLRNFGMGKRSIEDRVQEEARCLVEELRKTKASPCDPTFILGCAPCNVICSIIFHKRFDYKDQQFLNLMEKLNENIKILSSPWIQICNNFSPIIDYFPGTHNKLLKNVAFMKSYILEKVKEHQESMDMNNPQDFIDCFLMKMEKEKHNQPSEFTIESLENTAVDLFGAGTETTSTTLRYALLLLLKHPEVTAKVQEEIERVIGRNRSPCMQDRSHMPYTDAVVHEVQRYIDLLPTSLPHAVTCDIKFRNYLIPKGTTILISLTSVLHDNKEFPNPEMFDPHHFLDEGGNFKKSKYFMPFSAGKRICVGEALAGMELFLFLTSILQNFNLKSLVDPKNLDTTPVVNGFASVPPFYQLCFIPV
# In short: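 Luminescence, after 20 min with luciferin detection reagent, reflected CYP2C9 turnover during a 1 h NADPH-driven reaction at 37C. Enzyme-substrate mix contained 0.4% bovine serum albumin and was preincubated with compound 10 min at room temperature.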
# [5] = target: Cytochrome P450 2D6 (Homo sapiens) (UniProt P10635); assay: Cytochrome P450 family 2 subfamily D member 6 (CYP2D6) small molecule antagonists: luciferase biochemical (cell-free) qHTS assay (AID 1645840; active = well fitted curve in the direction sought with a large enough effect in the repeat runs; an effect the other way counts as inactive or inconclusive; note: nearly all actives have a fitted effect of over 55% in size; note: potency is the fitted concentration of half-maximal effect)
# Sequence of Cytochrome P450 2D6 (Homo sapiens) (P10635 whole entry, looked up): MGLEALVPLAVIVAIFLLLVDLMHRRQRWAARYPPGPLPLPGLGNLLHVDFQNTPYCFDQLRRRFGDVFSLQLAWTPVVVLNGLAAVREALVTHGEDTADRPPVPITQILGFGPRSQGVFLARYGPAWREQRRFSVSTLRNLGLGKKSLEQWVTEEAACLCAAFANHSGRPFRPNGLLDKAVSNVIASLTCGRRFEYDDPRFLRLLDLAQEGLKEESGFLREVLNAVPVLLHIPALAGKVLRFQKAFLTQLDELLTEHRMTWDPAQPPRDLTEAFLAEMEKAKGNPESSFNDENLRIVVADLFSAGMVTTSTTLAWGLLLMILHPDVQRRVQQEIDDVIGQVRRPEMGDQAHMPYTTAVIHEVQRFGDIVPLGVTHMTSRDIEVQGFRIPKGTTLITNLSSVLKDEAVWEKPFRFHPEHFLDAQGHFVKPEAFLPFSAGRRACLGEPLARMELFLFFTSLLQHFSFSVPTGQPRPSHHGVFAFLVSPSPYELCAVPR
# In short: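 P450-Glo luminescent screen: recombinant CYP2D6 enzyme–proluciferin substrate mix preincubated with compound 10 min at room temperature, then NADPH regeneration added for 1 h at room temperature. Detection reagent added for 20 min; luciferin light read as relative luminescence units.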
# [6] = target: Calcium and integrin-binding protein 1 (Homo sapiens) (UniProt Q99828); assay: Confirmatory qHTS for Identification of Calcium Integrin Binding Protein 1 (CIB1) Competitor (AID 1508617); note: nearly all actives have a fitted effect of over 65% in size; note: potency is the fitted concentration of half-maximal effect
# In short: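 Fluorescence polarization competition: CIB1-GST (1 uM final) in 5 mM HEPES pH 7.4, 125 mM NaCl, 5 mM CaCl2, 0.01% Tween20 preincubated 15 min RT with compound (up to 114 uM), then FITC-alphaIIb peptide (100 nM) added, 15 min RT.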
# [7] = target: N-terminal Xaa-Pro-Lys N-methyltransferase 1 (Homo sapiens) (UniProt Q9BV86); assay: Confirmatory qHTS for Inhibitors of N-terminal methyltransferase 1 (NTMT1): MTaseGlo Assay (AID 1645874); note: potency is the fitted concentration of half-maximal effect; nearly all actives have a fitted effect of over 65% in size
# Sequence of N-terminal Xaa-Pro-Lys N-methyltransferase 1 (Homo sapiens) (Q9BV86 whole entry, looked up): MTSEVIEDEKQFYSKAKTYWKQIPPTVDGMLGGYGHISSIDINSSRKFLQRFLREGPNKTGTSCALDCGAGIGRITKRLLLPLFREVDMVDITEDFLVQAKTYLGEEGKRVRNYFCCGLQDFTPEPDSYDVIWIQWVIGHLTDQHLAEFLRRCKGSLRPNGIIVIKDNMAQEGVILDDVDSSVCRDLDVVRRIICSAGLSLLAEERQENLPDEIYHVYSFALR
# In short: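 Luminescent MTase-Glo read-out of SAH. 125 nM NTMT1, 100 uM SAM, 1 uM SPKRIA substrate, 30 min RT reaction after 15 min compound preincubation. Normalized to no-enzyme and DMSO controls; Hill fit.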
smiles,measurement,setting,value
COc1cc(-c2nn(C3CCC(N4CCN(C(C)=O)CC4)CC3)c3ncnc(N)c23)ccc1NC(=O)c1cc2ccccc2n1C (stereo not drawn),Potency,[1],inactive
same,outcome,[2],inactive
same,Potency,[3],inactive
same,Potency,[4],3.01 µM (active)
Cc1ccc(NC(=O)C2(c3ccc4c(c3)OC(F)(F)O4)CC2)nc1-c1cccc(C(=O)O)c1,Potency,[1],inactive
same,outcome,[2],inactive
same,Potency,[5],inactive
CC[C@H](CO)Nc1nc(NCc2ccccc2)c2ncn(C(C)C)c2n1,Potency,[1],29.4 µM (active)
same,Potency,[3],inactive
CC(=O)Nc1sc2c(c1-c1nc3ccccc3s1)CNC2,Potency,[6],inactive
same,outcome,[2],inactive
same,Potency,[3],inactive
NC(=O)c1cccc2cn(-c3ccc([C@@H]4CCCNC4)cc3)nc12,Potency,[1],inactive
same,outcome,[2],inactive
same,Potency,[3],inactive
same,Potency,[4],inactive
O=C(O)c1ccc2c(c1)nc(Nc1cccc(Cl)c1)c1ccncc12,Potency,[1],16.5 µM (active)
same,outcome,[2],inactive
same,Potency,[3],inactive
same,Potency,[5],inactive
same,Potency,[4],12 µM (active)
same,Potency,[7],28.2 µM (active)
Cc1cc(Nc2cc(CN3CCOCC3)c3nc(C)c(Cc4ccc(Cl)cc4F)n3n2)n[nH]1,Potency,[1],5.23 µM (active)
same,outcome,[2],inactive
same,Potency,[3],inactive
same,Potency,[5],23.9 µM (active)
same,Potency,[4],12 µM (active)
same,Potency,[7],20.5 µM (active)
CC(C)=CCCC(C)=CCCC(C)=CCSc1ccccc1C(=O)O,outcome,[2],inactive
CC(C)(O)CCc1ccc(OCc2cc(-c3cccc(OC(F)F)c3)c3ncccc3c2)cc1,Potency,[6],inactive
same,Potency,[3],inactive
COc1ccc(C=Cc2cc(OC)c(OC)c(OC)c2)cc1O,outcome,[2],inactive
same,Potency,[3],inactive
CC1(C)OC2=C(C(=O)c3ccccc3C2=O)[C@H](NCc2ccccc2)[C@H]1O,outcome,[2],inactive
same,Potency,[3],inactive
CCCCCN(CCC12CC3CC(CC(C3)C1)C2)C(=O)NCCCc1ccncc1,outcome,[2],inactive
COc1cc(OC2CCN(C)CC2)ccc1Nc1ncc2c(n1)n(C1CCCC1)c(=O)n2C,outcome,[2],inactive
same,Potency,[3],inactive
CCC1=C[C@@H]2CN(C1)Cc1c([nH]c3ccccc13)[C@@](C(=O)OC)(c1cc3c(cc1OC)N(C)[C@@H]1[C@@](O)(C(=O)OC)[C@H](OC(C)=O)[C@]4(CC)C=CCN5CC[C@]31[C@@H]54)C2,outcome,[2],inactive
same,Potency,[3],inactive
COc1cc2ncnc(Nc3ccc(F)c(Cl)c3)c2cc1NC(=O)C=CCN1CCCCC1,outcome,[2],inactive
same,Potency,[3],inactive
O=C(Nc1cc(C(F)(F)F)cc(C(F)(F)F)c1)c1cc(Cl)ccc1O,outcome,[2],inactive
same,Potency,[3],inactive
Cc1coc2c1C(=O)C(=O)c1c-2ccc2c1CCCC2(C)C,Potency,[6],39.8 µM (active)
same,outcome,[2],inactive
same,Potency,[3],inactive
same,Potency,[5],23.9 µM (active)
